Vc quorum ag: induces V. cholerae light production without autoinducers; 0.16% of 350,000 active; AID 588436; V. cholerae BH1578 lux reporter, luminescence, 6 h; activation, % at 18.7 µM; in the data active = activation mostly above about 9.7%, no sharp cut-off
PriA SSB inh: K. pneumoniae PriA-SSBct interaction inhibition; AlphaScreen SSBct-PriA binding, biotinylated peptide; inhibition, % at 33 µM; 0.6% of 430,000 active; in the data active = inhibition mostly above about 37%, no sharp cut-off; inactive = mostly below about 20%;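 note: plate controls were negative control peptide for no effect and reference peptide for full effect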
MazF activator: MazEF (E. coli) toxin RNase activation. activation, % at 20 µM. 0.32% of 350,000 active. P0AE70. FAM/BHQ RNA-DNA oligo cleavage fluorescence, 5 h. AID 504720; in the data active = activation above about 50%
Target sequence (P0AE70 whole entry, looked up): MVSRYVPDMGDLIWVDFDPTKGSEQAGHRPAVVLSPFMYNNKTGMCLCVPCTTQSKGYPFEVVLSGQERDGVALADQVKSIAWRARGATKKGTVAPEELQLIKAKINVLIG
Mtb hypoxia inh: Mtb hypoxia fluorescent reporter inhibition; M. tuberculosis hypoxia-regulated fluorescent reporter, fluorescence; fluorescence inhibition, % (concentration not given with the values); 0.1% of 300,000 active; in the data active = fluorescence inhibition mostly above about 23%, no sharp cut-off; inactive = mostly below about 17%
The depositor's hits bear a star; i = inactive; . = no result given; + = active, no number. Shown are actives, neighbours in structure and some others; about 0.94% of the full set was active somewhere.

SMILES | Vc quorum ag | PriA SSB inh | MazF activator | Mtb hypoxia inh
COc1ccc(OC)c(Nc2nc(CC(=O)Nc3ccc4c(c3)OCCO4)cs2)c1 | . | 33* | . | .
CC(C)N1CCc2c(sc(NC(=O)c3ccc(C(=O)c4ccccc4)cc3)c2C(N)=O)C1 | 0 | 81* | -18 | .
CCc1ccc(N=c2c([N+](=O)[O-])nn(-c3ccc4c(c3)OCCO4)n2O)cc1 | 0 | 58* | 7 | 1
COc1ccc(NC(=O)CSc2nnc(-c3ccccn3)n2N)cc1 | -2 | 59* | -3 | 2
O=[N+]([O-])c1cc(S(=O)(=O)C(F)(F)F)ccc1N1CCN(c2ccccc2)CC1 | 0 | 47* | -4 | 1
C=CC[n+]1ccc(/C=C2\C=Cc3cc(C)ccc3N2CC)c2ccccc21 | i | . | 5 | 36*
CCC(C)NC(=O)Nc1ccc(Br)cc1 (stereo not drawn) | 0 | -25 | 4 | 2
CCC(C(=O)Nc1nc(-c2ccccn2)cs1)c1ccccc1 (stereo not drawn) | . | 100* | . | .
O=C(Nc1ccc(C(F)(F)F)cc1)N1CC(S(=O)(=O)C2CCCCC2)C1 | . | -33 | . | .
CCCCCn1c(NC(=O)c2ccco2)c(C(=O)OCC)c2nc3ccccc3nc21 | i | 7 | -5 | 8
O=C(C1CCC1)N1CCC(S(=O)(=O)Cc2ccco2)C1 (stereo not drawn) | . | -34 | . | .
CC(=O)c1ccc(NC(=O)CN2C(=O)COc3ccccc32)cc1 | . | 56* | . | .
COc1ccc(NC(=O)c2sc3ccccc3c2Cl)c2ccccc12 | . | 4 | . | .
O=C(c1cc(-c2ccc(F)cc2)c[nH]1)N1CC(Oc2nccs2)C1 | . | -14 | . | .
CCCN1CCCc2cc(CCNC(=O)COc3ccccc3)ccc21 | . | 95* | . | .
O=C(Nc1cccs1)N1CCC(n2c(=O)[nH]c3ccccc3c2=O)CC1 | . | -5 | . | .
CCCN1CCCc2cc(CCNC(=O)C(=O)Nc3ccon3)ccc21 | . | 56* | . | .
CCOC(=O)C1=C(C)NC2=C(C(=O)c3ccccc32)C1c1ccc(O)cc1 (stereo not drawn) | -4 | 52* | 3 | 2
O=C(NCCn1nc(-c2ccsc2)cc1C1CC1)c1ccc(Cl)s1 | . | -8 | . | .
CCOC(=O)N1CCN(Cc2ccccn2)CC1 | 2 | -6 | -3 | -8
COC(=O)c1ccc(C(=O)NCCn2ccnc2-c2ncccn2)cc1 | . | 35 | . | .
Cn1c(=O)c2[nH]c(-c3ccccc3Cl)c(O)c2n(C)c1=O | 0 | -3 | 909* | 1
O=[N+]([O-])c1cc(-n2cccc2)ccc1N1CCOCC1 | i | 47* | -5 | 9
O=C(COc1ccccc1)Nc1nnc(S(=O)(=O)N2CCCCCC2)s1 | 0 | 95* | 5 | 7
Cc1ccc2nc3sc(C(=O)NCc4ccco4)c(N)c3cc2c1 | 1 | 1 | 82* | 13
SMILES | Vc quorum ag | PriA SSB inh | MazF activator | Mtb hypoxia inh
COc1ccc(OC)c(NC(=O)CCn2c(=S)[nH]c3ccccc3c2=O)c1 | -4 | 1 | -11 | 4
COC1=C(Nc2ccccc2)C(=O)c2ccccc2C1=O | 2 | 117 | -3 | -2
O=C(O)c1cc(-n2cccc2)ccn1 | . | 95* | . | .
Cc1nc(-n2[nH]c3c(c2=O)CCCC3)[nH]c(=O)c1Cc1ccccc1 | 4 | 0 | 63* | 5
CCN1C(=O)Cc2cc(NC(=O)Cc3ccc(OC)c(OC)c3)ccc21 | . | 18 | . | .
O=C(NCc1cc(-c2ccccc2)on1)C1CC(=O)N(c2ccccc2)C1 (stereo not drawn) | . | 7 | . | .
Cn1c(/C(C#N)=C(\O)COc2ccc3ccccc3c2)nc2ccccc21 | . | -7 | 174* | 2
CC(=O)/C(N=Nc1cc(C)ccc1O)=C(\C)O | -1 | . | 105* | 5
C=CCN1C(=O)C(Cc2ccccc2)S/C1=N/N=C/c1cccs1 (stereo not drawn) | i | . | -22 | .
Cc1ccc(-c2cc(C(=O)N3CCc4ccccc4C3)[nH]n2)cc1C | 0 | 0 | -3 | 9
CCOC(=O)c1c(C)oc2c1c1c(c3ccccc32)OCN(Cc2cccnc2)C1 | -4 | -2 | -4 | .
N#CC1=C(N)Oc2n[nH]c(-c3ccccn3)c2C1c1c(F)cccc1Cl (stereo not drawn) | -1 | 42* | 2 | 7
CCCCOC(=O)c1ccc(Nc2ncnc3c2nnn3CC)cc1 | . | -5 | . | .
O=C(Oc1c(CN2CCOCC2)cc(Cl)c2cccnc12)c1ccccc1Cl | -3 | 47* | -2 | 5
C(=Cc1ccccc1)CSc1nnc(-c2ccccn2)n1Cc1ccco1 | . | . | . | 1
COCc1nnc(NS(=O)(=O)c2ccc(F)cc2)s1 | -1 | -14 | 8 | 3
COc1ccccc1-c1sc2cc3c(cc2c1-c1ccc(OCCN2CCCCC2)cc1)OCO3 | -1 | 14 | -9 | 16
COc1ccc(NC(=O)CN(C)S(=O)(=O)c2ccc(Cl)cc2)c([N+](=O)[O-])c1 | -12 | -13 | 14 | 2
